From PubChem BioAssay (NCATS)
Results filed as inconclusive are left out. Active and inactive are the calls of the source. The call rests on the fitted dose curve; in most records, active means well fitted cell-killing curve with a large enough effect; inconclusive means small, poorly fitted or top-dose-only effect, or effect the other way; inactive means flat fitted curve, though single readings scatter. Where a SMILES comes first, the peptide text is derived from it. The star is where a group is joined. AFC = O=c1cc(C(F)(F)F)c2ccc(N*)cc2o1

Key:
Test in all cases: Primary qHTS to identify gynecologic anti-cancer compounds using libraries of approved drugs and bioactive compounds (AID 1345084); further: nearly all actives have a fitted effect of over 55% in size
C33A = conditions: Gynecologic cancer cell panel viability, ATPlite luminescence, 48 h; series mostly up to 57.5 µM
Method in brief: (§1)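 Cytotoxicity screen measuring ATP content by luciferase luminescence. Each compound is applied at five concentrations for 48 h at 37 C with 5% CO2.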

CAOV3 = conditions: Gynecologic cancer cell panel viability, ATPlite luminescence, 48 h; series mostly up to 57.5 µM
Method in brief: as §1

CASKI = conditions: Gynecologic cancer cell panel viability, ATPlite luminescence, 48 h; series mostly up to 57.5 µM
Method in brief: as §1

Es-2 = conditions: Gynecologic cancer cell panel viability, ATPlite luminescence, 48 h; series mostly up to 57.5 µM
Method in brief: as §1

HeLa = conditions: Gynecologic cancer cell panel viability, ATPlite luminescence, 48 h; series mostly up to 57.5 µM
Method in brief: as §1

Hek293T = conditions: Gynecologic cancer cell panel viability, ATPlite luminescence, 48 h, control line for the selectivity index; series mostly up to 57.5 µM
Method in brief: as §1

JEG-3 = conditions: Gynecologic cancer cell panel viability, ATPlite luminescence, 48 h; series mostly up to 57.5 µM
Method in brief: as §1

OV90 = conditions: Gynecologic cancer cell panel viability, ATPlite luminescence, 48 h; series mostly up to 57.5 µM
Method in brief: as §1

PA-1 = conditions: Gynecologic cancer cell panel viability, ATPlite luminescence, 48 h; series mostly up to 57.5 µM
Method in brief: as §1

SKOV3 = conditions: Gynecologic cancer cell panel viability, ATPlite luminescence, 48 h; series mostly up to 57.5 µM
Method in brief: as §1

Tov-21-G = conditions: Gynecologic cancer cell panel viability, ATPlite luminescence, 48 h; series mostly up to 57.5 µM
Method in brief: as §1

Tov112D = conditions: Gynecologic cancer cell panel viability, ATPlite luminescence, 48 h; series mostly up to 57.5 µM
Method in brief: as §1
On the % scale 0 is the no-effect control and ±100 the full control effect.

O=C(O)c1cc(O[C@@H]2O[C@H](CO[C@@H]3OC[C@@H](O)[C@H](O)[C@H]3O)[C@@H](O)[C@H](O)[C@H]2O)c2ccccc2c1O
inactive: Potency (C33A) | Potency (CAOV3) | Potency (CASKI) | Potency (Es-2) | Potency (HeLa) | Potency (Hek293T) | Potency (JEG-3) | Potency (OV90) | Potency (PA-1) | Potency (SKOV3) | Potency (Tov-21-G) | Potency (Tov112D)

C/C=C(/C)C(=O)O[C@H]1C=C(C)C[C@H](OC(=O)c2ccc(O)cc2)C2[C@](O)(C(C)C)CC[C@@]21C (stereo partly specified)
inactive: Potency (C33A) | Potency (CAOV3) | Potency (CASKI) | Potency (Es-2) | Potency (HeLa) | Potency (Hek293T) | Potency (JEG-3) | Potency (OV90) | Potency (PA-1) | Potency (SKOV3) | Potency (Tov-21-G) | Potency (Tov112D)

C[C@@H]1C/C=C/C=C\C=C\C=C\[C@H](O[C@@H]2O[C@H](C)[C@@H](O)[C@H](N)[C@@H]2O)C[C@@H]2O[C@](O)(C[C@@H](O)C[C@H]3O[C@@H]3/C=C/C(=O)O1)C[C@H](O)[C@H]2C(=O)O
inactive: Potency (C33A) | Potency (CAOV3) | Potency (CASKI) | Potency (Es-2) | Potency (HeLa) | Potency (Hek293T) | Potency (JEG-3) | Potency (OV90) | Potency (PA-1) | Potency (SKOV3) | Potency (Tov-21-G) | Potency (Tov112D)

C=C1CC2C3(C)C(O)CC(=O)C(C)(C)C3C(OC(C)=O)C(OC(C)=O)C2(C)C2C(=O)OC(C)(C(=O)OC)C(=O)C12C (stereo unspecified)
inactive: Potency (C33A) | Potency (CAOV3) | Potency (CASKI) | Potency (Es-2) | Potency (HeLa) | Potency (Hek293T) | Potency (JEG-3) | Potency (OV90) | Potency (PA-1) | Potency (SKOV3) | Potency (Tov-21-G) | Potency (Tov112D)

Cc1ccc2c(c1)C=Cc1cc(C)ccc1C2c1cn(Cc2ccc(C(=O)Nc3nn[nH]n3)o2)c(=O)[nH]c1=S
inactive: Potency (C33A) | Potency (CAOV3) | Potency (CASKI) | Potency (Es-2) | Potency (HeLa) | Potency (Hek293T) | Potency (JEG-3) | Potency (OV90) | Potency (PA-1) | Potency (SKOV3) | Potency (Tov-21-G) | Potency (Tov112D)

CC1=C(CC(=O)O)c2cc(F)ccc2C1=Cc1ccc(S(C)(=O)=O)cc1
inactive: Potency (C33A) | Potency (CAOV3) | Potency (CASKI) | Potency (Es-2) | Potency (HeLa) | Potency (Hek293T) | Potency (JEG-3) | Potency (OV90) | Potency (PA-1) | Potency (SKOV3) | Potency (Tov-21-G) | Potency (Tov112D)

COc1cc(/C=C/C(=O)OC2CC(OC(C)=O)C(OC(C)=O)C3C2CCC2C(=O)OC(c4ccoc4)CC23C)ccc1O[C@@H]1O[C@H](CO)[C@@H](O)[C@H](O)[C@H]1O (stereo partly specified)
inactive: Potency (C33A) | Potency (CAOV3) | Potency (CASKI) | Potency (Es-2) | Potency (HeLa) | Potency (Hek293T) | Potency (JEG-3) | Potency (OV90) | Potency (PA-1) | Potency (SKOV3) | Potency (Tov-21-G) | Potency (Tov112D)

COC1CC(OC2CCC3(C)C(=CCC4C3CCC3(C)C(C(C)O)CCC43O)C2)OC(C)C1OC1OC(C)C(OC2OC(COC3OC(COC4OC(CO)C(O)C(O)C4O)C(O)C(O)C3O)C(O)C(O)C2O)C(OC)C1O (stereo unspecified)
inactive: activity change, negative = cytotoxicity (C33A) 3.94% [at 11.6 µM] | activity change, negative = cytotoxicity (CAOV3) 2.24% [at 11.6 µM] | activity change, negative = cytotoxicity (CASKI) 16.9% [at 11.6 µM] | activity change, negative = cytotoxicity (Es-2) 1.08% [at 11.6 µM] | activity change, negative = cytotoxicity (HeLa) -2.66% [at 11.6 µM] | activity change, negative = cytotoxicity (Hek293T) -3% [at 11.6 µM] | activity change, negative = cytotoxicity (JEG-3) -1.13% [at 11.6 µM] | activity change, negative = cytotoxicity (OV90) 3.31% [at 11.6 µM] | activity change, negative = cytotoxicity (PA-1) 5.02% [at 11.6 µM] | activity change, negative = cytotoxicity (SKOV3) 0% [at 11.6 µM] | activity change, negative = cytotoxicity (Tov-21-G) -5.94% [at 11.6 µM] | activity change, negative = cytotoxicity (Tov112D) -0.956% [at 11.6 µM]

CC(=O)N[C@@H](CC(C)C)C(=O)N[C@@H](CCC(=O)O)C(=O)N[C@@H](CCC(=O)O)C(=O)N[C@@H](CC(=O)O)C(=O)Nc1ccc2c(C(F)(F)F)cc(=O)oc2c1 (Ac-LEED-{AFC})
inactive: Potency (C33A) | Potency (CAOV3) | Potency (CASKI) | Potency (Es-2) | Potency (HeLa) | Potency (Hek293T) | Potency (JEG-3) | Potency (OV90) | Potency (PA-1) | Potency (SKOV3) | Potency (Tov-21-G) | Potency (Tov112D)

C=C1C[C@]23C[C@H]1CC[C@H]2[C@]1(C)CCC[C@@]2(CO)C(=O)O[C@H]([C@H]21)[C@@H]3O
inactive: Potency (C33A) | Potency (CAOV3) | Potency (CASKI) | Potency (Es-2) | Potency (HeLa) | Potency (Hek293T) | Potency (JEG-3) | Potency (OV90) | Potency (PA-1) | Potency (SKOV3) | Potency (Tov-21-G) | Potency (Tov112D)

CC(C)C(=O)c1cn(CC(=O)COc2ccc(Oc3ccccc3)cc2)c2ccc(C(=O)O)cc12
inactive: Potency (C33A) | Potency (CAOV3) | Potency (CASKI) | Potency (Es-2) | Potency (HeLa) | Potency (Hek293T) | Potency (JEG-3) | Potency (OV90) | Potency (PA-1) | Potency (SKOV3) | Potency (Tov-21-G) | Potency (Tov112D)

CCC1CC2C(C)=CC3CCCCC3C2(C)C2(OC(=O)C(C)(O)OC2=O)O1 (stereo unspecified)
inactive: Potency (C33A) | Potency (CAOV3) | Potency (CASKI) | Potency (Es-2) | Potency (HeLa) | Potency (Hek293T) | Potency (JEG-3) | Potency (OV90) | Potency (PA-1) | Potency (SKOV3) | Potency (Tov-21-G) | Potency (Tov112D)

C[C@@H]1O[C@@H](O[C@H]2[C@H](O[C@H]3CC[C@@]4(C)C(CC[C@]5(C)C4CC=C4C6CC(C)(C)CC[C@]6(C(=O)O[C@@H]6O[C@H](CO[C@@H]7O[C@H](CO)[C@@H](O[C@@H]8O[C@@H](C)[C@H](O)[C@@H](O)[C@H]8O)[C@H](O)[C@H]7O)[C@@H](O)[C@H](O)[C@H]6O)CC[C@]45C)[C@]3(C)CO)OC[C@H](O)[C@@H]2O)[C@H](O)[C@H](O)[C@H]1O (stereo partly specified)
inactive: activity change, negative = cytotoxicity (C33A) -8.84% [at 6.55 µM] | activity change, negative = cytotoxicity (CAOV3) 1.96% [at 6.55 µM] | activity change, negative = cytotoxicity (CASKI) -8.63% [at 6.55 µM] | activity change, negative = cytotoxicity (Es-2) 23.6% [at 6.55 µM] | activity change, negative = cytotoxicity (HeLa) -1.03% [at 6.55 µM] | activity change, negative = cytotoxicity (Hek293T) -5.22% [at 6.55 µM] | activity change, negative = cytotoxicity (JEG-3) -11.6% [at 6.55 µM] | activity change, negative = cytotoxicity (OV90) -14.8% [at 6.55 µM] | activity change, negative = cytotoxicity (PA-1) -4.46% [at 6.55 µM] | activity change, negative = cytotoxicity (SKOV3) -11.7% [at 6.55 µM] | activity change, negative = cytotoxicity (Tov-21-G) 8.28% [at 6.55 µM] | activity change, negative = cytotoxicity (Tov112D) -13.6% [at 6.55 µM]
